Experiment [1] has as its target T1, Tyrosine-protein kinase receptor TYRO3 (Homo sapiens) (UniProt Q06418).
T1 sequence (whole entry): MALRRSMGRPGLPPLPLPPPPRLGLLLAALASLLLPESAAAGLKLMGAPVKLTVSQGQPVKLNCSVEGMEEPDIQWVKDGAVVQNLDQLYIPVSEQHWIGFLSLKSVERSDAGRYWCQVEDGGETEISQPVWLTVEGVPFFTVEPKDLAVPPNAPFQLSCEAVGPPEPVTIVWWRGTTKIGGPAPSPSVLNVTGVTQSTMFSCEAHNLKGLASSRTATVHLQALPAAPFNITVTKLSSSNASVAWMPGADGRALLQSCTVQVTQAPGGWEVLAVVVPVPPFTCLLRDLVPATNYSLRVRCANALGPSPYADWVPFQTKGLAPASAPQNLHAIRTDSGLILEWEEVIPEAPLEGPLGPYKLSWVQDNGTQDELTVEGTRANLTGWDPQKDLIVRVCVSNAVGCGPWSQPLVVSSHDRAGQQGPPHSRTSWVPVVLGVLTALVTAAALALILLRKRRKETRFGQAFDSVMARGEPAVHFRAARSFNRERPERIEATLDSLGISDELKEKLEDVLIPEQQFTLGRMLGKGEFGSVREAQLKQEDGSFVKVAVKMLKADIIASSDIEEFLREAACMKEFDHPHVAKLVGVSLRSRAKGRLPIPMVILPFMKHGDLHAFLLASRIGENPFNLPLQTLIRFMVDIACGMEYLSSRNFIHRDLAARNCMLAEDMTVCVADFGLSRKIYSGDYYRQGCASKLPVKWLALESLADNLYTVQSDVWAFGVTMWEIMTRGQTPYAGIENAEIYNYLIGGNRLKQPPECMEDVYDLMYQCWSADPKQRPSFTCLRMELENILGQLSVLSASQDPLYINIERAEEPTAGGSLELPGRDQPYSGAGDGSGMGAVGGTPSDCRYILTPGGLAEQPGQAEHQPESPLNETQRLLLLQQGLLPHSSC
The note with it: at 1 µM.

Experiment [2] addresses Tyrosine-protein kinase Yes (Homo sapiens) (UniProt P07947). To be noted: at 0.1 µM.
Experiment [3] shares this target. To be noted: at 1 µM.
In experiment [4] the target is T2, Tyrosine-protein kinase ZAP-70 (Homo sapiens) (UniProt P43403).
T2 sequence (whole entry): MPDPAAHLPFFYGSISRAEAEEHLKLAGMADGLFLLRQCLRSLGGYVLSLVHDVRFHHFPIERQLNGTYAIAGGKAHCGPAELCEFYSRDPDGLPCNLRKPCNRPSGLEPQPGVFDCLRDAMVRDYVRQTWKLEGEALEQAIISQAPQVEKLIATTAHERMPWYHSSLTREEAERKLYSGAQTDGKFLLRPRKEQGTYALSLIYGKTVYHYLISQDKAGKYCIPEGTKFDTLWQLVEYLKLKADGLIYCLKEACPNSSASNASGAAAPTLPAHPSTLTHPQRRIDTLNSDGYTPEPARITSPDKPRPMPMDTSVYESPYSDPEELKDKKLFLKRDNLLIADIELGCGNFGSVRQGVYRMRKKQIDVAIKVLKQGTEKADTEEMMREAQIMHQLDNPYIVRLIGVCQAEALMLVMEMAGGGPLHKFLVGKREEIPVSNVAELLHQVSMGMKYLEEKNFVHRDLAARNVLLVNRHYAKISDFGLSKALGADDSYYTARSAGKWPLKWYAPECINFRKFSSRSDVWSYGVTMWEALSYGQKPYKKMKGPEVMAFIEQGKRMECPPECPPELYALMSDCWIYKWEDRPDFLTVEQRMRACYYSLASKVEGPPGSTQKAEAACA
To be noted: at 0.1 µM.

The target in experiment [5] is T2, Tyrosine-protein kinase ZAP-70 (Homo sapiens). To be noted: at 1 µM.
Experiment [6] concerns the target Serine/threonine-protein kinase B-raf (Homo sapiens) (UniProt P15056). To be noted: at 0.1 µM.
For experiment [7] the target is unchanged. To be noted: at 1 µM.
Experiment [8] has as its system Serine/threonine-protein kinase B-raf (Homo sapiens), P15056 [V600E]. To be noted: at 0.1 µM.
Experiment [9] shares this test system. The note with it: at 1 µM.
For experiment [10], the target named is RAF proto-oncogene serine/threonine-protein kinase (Homo sapiens) (UniProt P04049). To be noted: at 0.1 µM.
Experiment [11] has the same target. The note with it: at 1 µM.
Experiment [12] has as its target T3, Interleukin-1 receptor-associated kinase 4 (Homo sapiens) (UniProt Q9NWZ3).
T3 sequence (whole entry): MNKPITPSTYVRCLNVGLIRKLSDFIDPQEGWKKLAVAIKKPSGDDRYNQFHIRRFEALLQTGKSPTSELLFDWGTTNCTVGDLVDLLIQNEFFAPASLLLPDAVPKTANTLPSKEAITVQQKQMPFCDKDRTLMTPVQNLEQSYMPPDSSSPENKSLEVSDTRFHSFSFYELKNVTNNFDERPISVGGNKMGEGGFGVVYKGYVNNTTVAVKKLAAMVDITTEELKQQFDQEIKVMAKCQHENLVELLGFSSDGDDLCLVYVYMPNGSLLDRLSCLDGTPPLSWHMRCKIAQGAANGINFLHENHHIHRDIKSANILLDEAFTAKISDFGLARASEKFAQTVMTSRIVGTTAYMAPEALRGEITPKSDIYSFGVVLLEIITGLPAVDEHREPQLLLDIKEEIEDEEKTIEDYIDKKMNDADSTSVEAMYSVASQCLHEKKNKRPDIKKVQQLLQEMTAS
The note with it: at 0.1 µM.

In experiment [13] the target is T3, Interleukin-1 receptor-associated kinase 4 (Homo sapiens). To be noted: at 1 µM.
Experiment [14] concerns the target Leucine-rich repeat serine/threonine-protein kinase 2 (Homo sapiens) (UniProt Q5S007). The note with it: at 0.1 µM.
For experiment [15] the target is unchanged. To be noted: at 1 µM.
Experiment [16] deals with Leucine-rich repeat serine/threonine-protein kinase 2 (Homo sapiens), Q5S007 [G2019S]. To be noted: at 0.1 µM.
Experiment [17] has the same test system. The note with it: at 1 µM.

The source of these data is ChEMBL document CHEMBL1961873, “Compounds: GSK PKIS; Assays: Nanosyn kinase panel” (2012).

RAF proto-oncogene serine/threonine-protein kinase (Homo sapiens), sequence (P04049 whole entry): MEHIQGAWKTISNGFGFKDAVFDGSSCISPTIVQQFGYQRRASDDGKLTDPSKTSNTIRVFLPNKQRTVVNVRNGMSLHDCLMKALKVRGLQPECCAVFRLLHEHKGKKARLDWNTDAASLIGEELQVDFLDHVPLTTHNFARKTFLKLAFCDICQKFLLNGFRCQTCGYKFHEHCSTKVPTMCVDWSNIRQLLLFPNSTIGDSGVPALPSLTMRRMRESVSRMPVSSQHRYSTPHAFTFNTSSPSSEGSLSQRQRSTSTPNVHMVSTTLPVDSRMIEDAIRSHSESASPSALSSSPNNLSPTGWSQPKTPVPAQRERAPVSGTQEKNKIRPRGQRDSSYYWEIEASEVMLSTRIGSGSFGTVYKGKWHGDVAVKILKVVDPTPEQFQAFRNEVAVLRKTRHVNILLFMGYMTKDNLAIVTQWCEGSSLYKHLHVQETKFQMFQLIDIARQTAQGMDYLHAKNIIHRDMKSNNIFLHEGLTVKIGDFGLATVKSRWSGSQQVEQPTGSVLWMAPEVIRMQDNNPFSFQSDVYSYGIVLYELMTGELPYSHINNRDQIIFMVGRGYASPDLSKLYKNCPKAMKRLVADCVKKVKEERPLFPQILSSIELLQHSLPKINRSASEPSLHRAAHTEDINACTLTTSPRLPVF
Leucine-rich repeat serine/threonine-protein kinase 2 (Homo sapiens), Q5S007 [G2019S], sequence (Q5S007 whole entry G2019S): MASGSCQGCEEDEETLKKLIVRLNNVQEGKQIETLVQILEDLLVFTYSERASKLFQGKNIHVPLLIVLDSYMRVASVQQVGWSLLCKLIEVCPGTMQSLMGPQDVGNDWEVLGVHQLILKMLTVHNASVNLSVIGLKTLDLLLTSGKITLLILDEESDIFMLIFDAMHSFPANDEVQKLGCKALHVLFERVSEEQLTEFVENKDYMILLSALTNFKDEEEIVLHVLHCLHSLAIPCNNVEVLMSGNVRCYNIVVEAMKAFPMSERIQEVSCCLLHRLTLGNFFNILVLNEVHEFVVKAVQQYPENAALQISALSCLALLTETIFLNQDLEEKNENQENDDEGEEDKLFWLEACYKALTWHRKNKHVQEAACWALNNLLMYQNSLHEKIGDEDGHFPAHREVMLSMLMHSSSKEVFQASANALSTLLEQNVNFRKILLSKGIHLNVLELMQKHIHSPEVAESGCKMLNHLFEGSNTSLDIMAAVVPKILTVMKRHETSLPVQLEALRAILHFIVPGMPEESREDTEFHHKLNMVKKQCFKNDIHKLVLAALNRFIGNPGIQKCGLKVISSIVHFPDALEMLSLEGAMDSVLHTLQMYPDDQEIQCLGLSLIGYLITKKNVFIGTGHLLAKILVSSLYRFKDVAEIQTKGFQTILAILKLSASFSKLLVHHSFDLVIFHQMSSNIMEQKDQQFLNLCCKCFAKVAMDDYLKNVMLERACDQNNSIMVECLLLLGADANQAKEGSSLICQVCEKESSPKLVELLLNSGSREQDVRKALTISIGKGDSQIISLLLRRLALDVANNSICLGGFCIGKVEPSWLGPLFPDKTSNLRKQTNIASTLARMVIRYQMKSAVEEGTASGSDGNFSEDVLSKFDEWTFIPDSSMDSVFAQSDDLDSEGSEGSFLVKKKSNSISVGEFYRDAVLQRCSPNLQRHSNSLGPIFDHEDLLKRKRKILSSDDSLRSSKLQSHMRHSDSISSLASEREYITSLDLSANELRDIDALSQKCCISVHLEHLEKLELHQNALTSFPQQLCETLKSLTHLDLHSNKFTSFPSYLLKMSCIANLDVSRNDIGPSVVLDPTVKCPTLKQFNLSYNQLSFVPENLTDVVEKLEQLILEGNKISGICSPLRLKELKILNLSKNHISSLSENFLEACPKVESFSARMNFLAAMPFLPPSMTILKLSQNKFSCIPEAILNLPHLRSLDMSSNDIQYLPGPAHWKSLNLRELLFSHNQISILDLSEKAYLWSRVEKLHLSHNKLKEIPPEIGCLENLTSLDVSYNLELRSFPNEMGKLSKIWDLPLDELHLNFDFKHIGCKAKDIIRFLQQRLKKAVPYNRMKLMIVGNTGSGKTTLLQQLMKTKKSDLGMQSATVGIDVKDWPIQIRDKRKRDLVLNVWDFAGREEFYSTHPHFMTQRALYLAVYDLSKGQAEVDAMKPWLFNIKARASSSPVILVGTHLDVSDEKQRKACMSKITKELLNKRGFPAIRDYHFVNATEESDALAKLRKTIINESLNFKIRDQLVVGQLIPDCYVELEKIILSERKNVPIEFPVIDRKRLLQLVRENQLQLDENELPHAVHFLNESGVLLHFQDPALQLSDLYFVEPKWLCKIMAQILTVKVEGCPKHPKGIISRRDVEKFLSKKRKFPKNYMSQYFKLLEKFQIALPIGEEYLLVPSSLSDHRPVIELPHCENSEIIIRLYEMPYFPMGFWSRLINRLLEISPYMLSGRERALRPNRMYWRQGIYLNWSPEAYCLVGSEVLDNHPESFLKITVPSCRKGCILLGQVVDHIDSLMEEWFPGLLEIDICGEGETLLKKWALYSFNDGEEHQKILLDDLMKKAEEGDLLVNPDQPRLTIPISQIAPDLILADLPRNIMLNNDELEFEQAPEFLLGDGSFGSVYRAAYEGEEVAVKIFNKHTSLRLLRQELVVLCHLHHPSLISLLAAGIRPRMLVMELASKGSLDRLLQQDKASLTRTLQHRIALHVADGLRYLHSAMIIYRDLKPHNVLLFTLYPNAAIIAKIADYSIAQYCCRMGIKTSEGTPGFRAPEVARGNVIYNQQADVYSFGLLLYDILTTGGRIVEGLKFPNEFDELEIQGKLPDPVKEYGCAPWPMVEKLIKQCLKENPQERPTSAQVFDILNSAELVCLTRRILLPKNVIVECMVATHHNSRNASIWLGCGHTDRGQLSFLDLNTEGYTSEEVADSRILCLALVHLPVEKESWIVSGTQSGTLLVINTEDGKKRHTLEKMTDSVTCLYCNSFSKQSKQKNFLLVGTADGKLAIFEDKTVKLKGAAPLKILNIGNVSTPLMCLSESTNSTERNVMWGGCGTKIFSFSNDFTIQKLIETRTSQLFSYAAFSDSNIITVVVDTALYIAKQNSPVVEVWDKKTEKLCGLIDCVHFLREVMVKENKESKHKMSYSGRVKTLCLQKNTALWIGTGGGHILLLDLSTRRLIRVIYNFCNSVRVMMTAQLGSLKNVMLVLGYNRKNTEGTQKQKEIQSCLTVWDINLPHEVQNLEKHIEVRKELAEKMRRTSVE
Leucine-rich repeat serine/threonine-protein kinase 2 (Homo sapiens), sequence (Q5S007 whole entry): as the sequence (Q5S007 whole entry G2019S) above, with S2019G counted along it
Tyrosine-protein kinase Yes (Homo sapiens), sequence (P07947 2-543 limits assumed): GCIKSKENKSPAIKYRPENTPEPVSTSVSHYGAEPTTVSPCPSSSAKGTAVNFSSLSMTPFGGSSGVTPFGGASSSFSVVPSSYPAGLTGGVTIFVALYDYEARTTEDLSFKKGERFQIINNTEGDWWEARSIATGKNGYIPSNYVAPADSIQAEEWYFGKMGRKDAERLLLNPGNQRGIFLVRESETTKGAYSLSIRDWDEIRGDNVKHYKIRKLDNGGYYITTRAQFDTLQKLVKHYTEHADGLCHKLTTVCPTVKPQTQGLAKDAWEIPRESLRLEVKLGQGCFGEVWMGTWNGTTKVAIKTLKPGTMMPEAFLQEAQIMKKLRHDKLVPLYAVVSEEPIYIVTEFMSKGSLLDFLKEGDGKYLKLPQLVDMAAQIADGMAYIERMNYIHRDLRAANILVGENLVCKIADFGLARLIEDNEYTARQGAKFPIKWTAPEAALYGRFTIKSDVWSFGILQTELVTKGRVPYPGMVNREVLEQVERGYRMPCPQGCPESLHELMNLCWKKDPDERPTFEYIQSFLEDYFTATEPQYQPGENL
Serine/threonine-protein kinase B-raf (Homo sapiens), sequence (P15056 whole entry): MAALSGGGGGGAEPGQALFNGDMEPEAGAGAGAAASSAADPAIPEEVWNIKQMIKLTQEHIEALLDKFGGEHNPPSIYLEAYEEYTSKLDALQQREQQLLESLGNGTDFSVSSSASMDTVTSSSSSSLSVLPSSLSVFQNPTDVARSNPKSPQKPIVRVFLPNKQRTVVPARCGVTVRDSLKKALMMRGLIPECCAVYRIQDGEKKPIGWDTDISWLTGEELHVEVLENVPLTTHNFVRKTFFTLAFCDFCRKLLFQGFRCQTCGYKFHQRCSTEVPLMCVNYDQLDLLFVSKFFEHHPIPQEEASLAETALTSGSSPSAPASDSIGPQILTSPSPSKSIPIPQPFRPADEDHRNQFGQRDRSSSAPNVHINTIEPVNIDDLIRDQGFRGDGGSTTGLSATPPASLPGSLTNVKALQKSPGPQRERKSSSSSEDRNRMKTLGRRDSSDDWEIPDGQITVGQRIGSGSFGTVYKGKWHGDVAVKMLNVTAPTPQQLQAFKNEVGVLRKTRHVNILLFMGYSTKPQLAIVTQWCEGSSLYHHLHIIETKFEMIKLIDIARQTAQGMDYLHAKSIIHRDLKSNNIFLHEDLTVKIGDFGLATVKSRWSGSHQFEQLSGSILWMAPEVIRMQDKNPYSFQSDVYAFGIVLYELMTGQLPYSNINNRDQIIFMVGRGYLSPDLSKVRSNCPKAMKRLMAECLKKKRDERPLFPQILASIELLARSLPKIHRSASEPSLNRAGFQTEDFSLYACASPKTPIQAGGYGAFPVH
Serine/threonine-protein kinase B-raf (Homo sapiens), P15056 [V600E], sequence (P15056 whole entry V600E): as the sequence (P15056 whole entry) above, with V600E counted along it

For orientation: inhibition means the change of the read-out against control, counted positive when it falls. As to `CCn1c(-c2nonc2N)nc2ccncc21`, the inhibition in [1] is -0.39%; in experiment [2] it was 1.81%; in experiment [3], -1.91%; in experiment [4] it was 7.67%; in [5], 3.68%; in experiment [6] it was 2.92%. Besides, the inhibition is 2.33% in [7]; 1.64% in experiment [8]; 3.84% in [9]; 6.58% in [10]; 14% in experiment [11]; 2.09% in experiment [12]. For the same compound, the inhibition in experiment [13] worked out at 0.65%; in [14] it was 1.49%; in experiment [15], 2.85%; in [16], 1.49%; in [17], 6.2%.
`Fc1cccc(COc2ccc(Nc3ncnc4sc(-c5cccs5)cc34)cc2Cl)c1`: the inhibition in experiment [1] was 1.15%; in experiment [2], 0.57%; in experiment [3] it was 1.28%; in experiment [4], -1.83%; in experiment [5], 1.54%; in [6], 1.35%. The inhibition was 2.73% in experiment [7]; 1.62% in [8]; 1.65% in [9]; 1.45% in experiment [10]; -2.15% in experiment [11]; 0.39% in [12]. In addition, the inhibition worked out at 1.34% in experiment [13]; 1.83% in experiment [14]; 4.84% in [15]; 3.4% in experiment [16]; 6.24% in experiment [17].
In the case of `CNC(=O)c1cncc(/C=C/c2c(Cl)cccc2Cl)c1`, the inhibition in [1] turned out to be 4.06%; in experiment [2], 3.3%; in experiment [3] it was 17.2%; in [4] it was 0.11%; in experiment [5], 1.58%; in [6], 6.39%. Besides, the inhibition was found to be 10.5% in [7]; 3.03% in experiment [8]; 4.23% in experiment [9]; 5.08% in experiment [10]; 0.92% in experiment [11]; 1.25% in experiment [12]. In addition, the inhibition in experiment [13] came to 2.37%; in experiment [14] it was 0.98%; in experiment [15] it was 7.19%; in [16] it was 5.24%; in [17], 14.7%.
As for `Nc1ncnc2occ(-c3ccc(NC(=O)Nc4cccc(C(F)(F)F)c4)cc3)c12`, the inhibition in experiment [1] worked out at 32.2%; in experiment [2], 7.17%; in [3], 45.7%; in experiment [4] it was 1.4%; in [5], 1.43%; in [6] it was 7.07%. For the same compound, the inhibition was 13.3% in experiment [7]; 5.78% in experiment [8]; 13.5% in experiment [9]; 0.71% in experiment [10]; -2.58% in experiment [11]; 2.03% in experiment [12]. Besides, the inhibition in experiment [13] stood at 2.34%; in [14] it was 17.1%; in [15], 57.9%; in [16], 13.1%; in experiment [17], 42.8%.
Take `COc1cc(C=NNc2ncnc3c2cnn3-c2ccccc2)ccc1O`: the inhibition in [1] was found to be 33.5%; in experiment [2], 21.5%; in experiment [3], 64.9%; in experiment [4], 3.12%; in experiment [5], 9.72%; in experiment [6], 2.6%. Moreover, the inhibition in experiment [7] is 2.66%; in experiment [8] it was 2.03%; in [9], 2.54%; in [10] it was -0.56%; in [11], -6.14%; in experiment [12], -2.02%. In addition, the inhibition came out at 3.98% in [13]; 7.59% in experiment [14]; 22.3% in experiment [15]; 7.59% in experiment [16]; 40.8% in [17].
For the compound `Cc1nnc(-c2ccc(C)c(-c3ccc(C(=O)Nc4cccc(C#N)c4)cc3)c2)o1`, the inhibition was 1.98% in [1]; 1.42% in experiment [2]; 5.81% in experiment [3]; 2.77% in experiment [4]; 3.12% in experiment [5]; 3.86% in [6]. For the same compound, the inhibition in experiment [7] is 3.97%; in experiment [8], 3.34%; in [9] it was 3.85%; in experiment [10] it was -4.37%; in experiment [11], -9.42%; in experiment [12], 4.13%. The inhibition in experiment [13] was found to be 0.84%; in experiment [14], 0.06%; in [15] it was 0.83%; in experiment [16] it was 2.49%; in experiment [17], 7.62%.
Take `O=C1NC(=O)C(N2CCc3ccccc32)=C1c1ccc(Cl)cc1`: the inhibition stood at 3.19% in experiment [1]; 0.13% in [2]; 1.35% in experiment [3]; 3.14% in [4]; 4.58% in experiment [5]; 6% in [6]. Moreover, the inhibition in experiment [7] worked out at 7.8%; in experiment [8] it was 6.55%; in [9] it was 6.79%; in experiment [10], 0.98%; in experiment [11], 0.17%; in [12] it was 3.05%. Also, the inhibition amounted to 1.81% in experiment [13]; 3.88% in [14]; 8.75% in [15]; 4.99% in [16]; 10.7% in [17].
Turning to `O=C1NC(=O)C(c2ccccc2Cl)=C1Nc1cccc(O)c1`, the inhibition was 1.2% in experiment [1]; 1.06% in experiment [2]; -1.97% in experiment [3]; 1.65% in [4]; 0.4% in [5]; 3.05% in experiment [6]. For the same compound, the inhibition in experiment [7] was 3.21%; in [8], 3.01%; in experiment [9], 2.95%; in [10], 4.73%; in [11], -0.43%; in experiment [12], -2%. The inhibition is 1.87% in experiment [13]; 4.27% in [14]; 13.2% in experiment [15]; 3.28% in experiment [16]; 14.6% in [17].
